# Assays:
# Test in all cases: DAPPL (digital affinity profiling via proximity ligation, sequencing); 10 mM Tris-HCl pH 7.5, 50 mM NaCl, 1 mM DTT, 4% glycerol, room temperature, 30 min; GST-TFs on glutathione beads, 16-mer random dsDNA library, 0.1% formaldehyde crosslink after washing; high values mean tight binding
# FEV = target: T1, FEV (Homo sapiens, UniProt Q99581 1-238); conditions: protein: recombinant; tags: N-terminal GST; dsDNA, one strand shown
# T1 sequence: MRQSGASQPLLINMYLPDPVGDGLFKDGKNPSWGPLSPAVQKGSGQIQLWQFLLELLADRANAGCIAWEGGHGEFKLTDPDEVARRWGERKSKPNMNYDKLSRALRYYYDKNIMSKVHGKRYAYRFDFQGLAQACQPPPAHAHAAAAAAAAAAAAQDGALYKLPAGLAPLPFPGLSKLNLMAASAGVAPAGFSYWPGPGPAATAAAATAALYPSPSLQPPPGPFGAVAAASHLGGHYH
# Summary of the method: (§1)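 After expression in yeast as GST fusions, human transcription factors were bound to glutathione beads, DNA-barcoded and mixed with a tag-only sample. The pools were incubated with 200 nmole of a 16-mer random double-stranded DNA library in Tris/NaCl/DTT/glycerol buffer (30 min, room temperature), washed and crosslinked with 0.1% formaldehyde. Proximity ligation with BsaI/T4 ligase ran for 1 h at 37 °C, before PCR amplification and sequencing on an Illumina NextSeq500. Binding signal is a hexamer's read frequency for a factor divided by its frequency for the tag-only sample.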
# ETV5 = ETV5 (Homo sapiens, UniProt P41161 1-510); conditions: protein: recombinant; tags: N-terminal GST; dsDNA, one strand shown
# Summary of the method: as §1
# HSF1 = HSF1 (Homo sapiens, UniProt Q00613 1-529); conditions: protein: recombinant; tags: N-terminal GST; chain copies: 3; dsDNA, one strand shown
# Summary of the method: as §1
# SPIC = target: T2, SPIC (Homo sapiens, UniProt Q8N5J4 1-248); conditions: protein: recombinant; tags: N-terminal GST; dsDNA, one strand shown
# T2 sequence: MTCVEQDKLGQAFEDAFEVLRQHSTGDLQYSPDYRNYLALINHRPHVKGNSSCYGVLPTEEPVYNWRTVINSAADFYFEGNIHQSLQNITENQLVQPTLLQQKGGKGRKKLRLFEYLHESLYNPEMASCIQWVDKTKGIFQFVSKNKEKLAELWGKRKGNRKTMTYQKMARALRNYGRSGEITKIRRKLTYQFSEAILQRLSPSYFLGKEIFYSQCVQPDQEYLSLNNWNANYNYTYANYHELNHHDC
# Summary of the method: as §1
# ELF4 = ELF4 (Homo sapiens, UniProt Q99607 1-663); conditions: protein: recombinant; tags: N-terminal GST; dsDNA, one strand shown
# Summary of the method: as §1
# ELK4 = target: T3, ELK4 (Homo sapiens, UniProt P28324-2 1-405); conditions: protein: recombinant; tags: N-terminal GST; dsDNA, one strand shown
# T3 sequence: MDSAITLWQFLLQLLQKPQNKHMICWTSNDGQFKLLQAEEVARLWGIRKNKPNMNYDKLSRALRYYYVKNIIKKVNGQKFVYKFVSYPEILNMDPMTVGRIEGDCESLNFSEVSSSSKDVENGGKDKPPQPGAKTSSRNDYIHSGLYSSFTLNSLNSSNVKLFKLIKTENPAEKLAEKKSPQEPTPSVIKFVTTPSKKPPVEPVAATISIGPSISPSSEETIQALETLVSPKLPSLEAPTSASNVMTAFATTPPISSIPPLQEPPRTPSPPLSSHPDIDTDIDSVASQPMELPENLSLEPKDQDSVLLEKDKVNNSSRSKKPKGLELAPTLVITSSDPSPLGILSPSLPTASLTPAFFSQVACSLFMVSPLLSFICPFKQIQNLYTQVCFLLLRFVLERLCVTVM
# Summary of the method: as §1
# ETV2 = target: T4, ETV2 (Homo sapiens, UniProt O00321 1-342); conditions: protein: recombinant; tags: N-terminal GST; dsDNA, one strand shown
# T4 sequence: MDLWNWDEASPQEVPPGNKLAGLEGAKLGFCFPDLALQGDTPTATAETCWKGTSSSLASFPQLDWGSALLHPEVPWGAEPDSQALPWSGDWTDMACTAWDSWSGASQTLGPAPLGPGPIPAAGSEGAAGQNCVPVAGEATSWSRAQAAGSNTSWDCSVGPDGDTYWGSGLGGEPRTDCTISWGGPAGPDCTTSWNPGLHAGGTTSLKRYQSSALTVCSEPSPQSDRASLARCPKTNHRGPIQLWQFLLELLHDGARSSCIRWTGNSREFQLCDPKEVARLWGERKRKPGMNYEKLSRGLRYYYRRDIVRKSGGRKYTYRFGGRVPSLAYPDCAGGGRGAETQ
# Summary of the method: as §1
# ELF3 = target: T5, ELF3 (Homo sapiens, UniProt P78545 1-371); conditions: protein: recombinant; tags: N-terminal GST; dsDNA, one strand shown
# T5 sequence: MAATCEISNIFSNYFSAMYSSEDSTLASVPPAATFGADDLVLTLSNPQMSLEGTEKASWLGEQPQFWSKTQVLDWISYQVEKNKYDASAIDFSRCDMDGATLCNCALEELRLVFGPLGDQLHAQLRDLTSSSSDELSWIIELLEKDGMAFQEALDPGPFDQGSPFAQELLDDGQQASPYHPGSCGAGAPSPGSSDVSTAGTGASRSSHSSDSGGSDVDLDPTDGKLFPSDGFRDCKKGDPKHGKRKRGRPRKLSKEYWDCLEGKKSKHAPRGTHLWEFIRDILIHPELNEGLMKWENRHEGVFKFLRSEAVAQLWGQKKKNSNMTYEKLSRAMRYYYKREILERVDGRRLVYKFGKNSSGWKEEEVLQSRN
# Summary of the method: as §1
# CRX = CRX (Homo sapiens, UniProt O43186 1-299); conditions: protein: recombinant; tags: N-terminal GST; dsDNA, one strand shown
# Summary of the method: as §1
# ETV1 = ETV1 (Homo sapiens, UniProt P50549 1-477); conditions: protein: recombinant; tags: N-terminal GST; dsDNA, one strand shown
# Summary of the method: as §1
# ETV1, sequence (P50549 whole entry): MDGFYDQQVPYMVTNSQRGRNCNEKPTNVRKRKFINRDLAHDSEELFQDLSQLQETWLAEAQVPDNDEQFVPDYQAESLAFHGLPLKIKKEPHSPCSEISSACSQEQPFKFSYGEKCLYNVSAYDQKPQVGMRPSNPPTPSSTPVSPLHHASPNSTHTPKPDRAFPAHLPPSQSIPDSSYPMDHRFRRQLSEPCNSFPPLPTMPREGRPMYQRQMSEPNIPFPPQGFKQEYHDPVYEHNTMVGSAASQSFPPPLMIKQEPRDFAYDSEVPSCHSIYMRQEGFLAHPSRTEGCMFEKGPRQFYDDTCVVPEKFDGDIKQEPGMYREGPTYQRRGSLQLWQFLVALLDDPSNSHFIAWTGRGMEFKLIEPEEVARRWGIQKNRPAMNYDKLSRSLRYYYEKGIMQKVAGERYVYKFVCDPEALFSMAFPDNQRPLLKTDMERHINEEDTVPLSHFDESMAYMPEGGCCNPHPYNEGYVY
# ELF4, sequence (Q99607 whole entry): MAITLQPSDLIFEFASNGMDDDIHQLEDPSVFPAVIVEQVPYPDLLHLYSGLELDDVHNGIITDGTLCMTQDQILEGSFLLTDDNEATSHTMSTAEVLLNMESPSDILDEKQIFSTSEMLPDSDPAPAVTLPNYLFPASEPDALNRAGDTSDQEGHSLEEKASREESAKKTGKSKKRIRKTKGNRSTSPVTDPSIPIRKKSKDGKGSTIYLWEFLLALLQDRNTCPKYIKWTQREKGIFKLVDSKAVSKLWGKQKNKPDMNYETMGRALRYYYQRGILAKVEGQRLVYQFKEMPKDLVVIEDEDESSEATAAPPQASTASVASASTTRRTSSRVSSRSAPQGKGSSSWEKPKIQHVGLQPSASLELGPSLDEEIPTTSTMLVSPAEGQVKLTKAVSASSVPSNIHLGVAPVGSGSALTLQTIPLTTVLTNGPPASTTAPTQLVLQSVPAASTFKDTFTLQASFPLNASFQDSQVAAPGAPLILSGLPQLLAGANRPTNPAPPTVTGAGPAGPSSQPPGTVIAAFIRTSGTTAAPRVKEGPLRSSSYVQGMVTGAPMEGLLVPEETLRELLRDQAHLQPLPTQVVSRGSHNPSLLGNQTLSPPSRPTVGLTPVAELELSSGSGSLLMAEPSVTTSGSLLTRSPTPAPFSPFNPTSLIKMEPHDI
# HSF1, sequence (Q00613 whole entry): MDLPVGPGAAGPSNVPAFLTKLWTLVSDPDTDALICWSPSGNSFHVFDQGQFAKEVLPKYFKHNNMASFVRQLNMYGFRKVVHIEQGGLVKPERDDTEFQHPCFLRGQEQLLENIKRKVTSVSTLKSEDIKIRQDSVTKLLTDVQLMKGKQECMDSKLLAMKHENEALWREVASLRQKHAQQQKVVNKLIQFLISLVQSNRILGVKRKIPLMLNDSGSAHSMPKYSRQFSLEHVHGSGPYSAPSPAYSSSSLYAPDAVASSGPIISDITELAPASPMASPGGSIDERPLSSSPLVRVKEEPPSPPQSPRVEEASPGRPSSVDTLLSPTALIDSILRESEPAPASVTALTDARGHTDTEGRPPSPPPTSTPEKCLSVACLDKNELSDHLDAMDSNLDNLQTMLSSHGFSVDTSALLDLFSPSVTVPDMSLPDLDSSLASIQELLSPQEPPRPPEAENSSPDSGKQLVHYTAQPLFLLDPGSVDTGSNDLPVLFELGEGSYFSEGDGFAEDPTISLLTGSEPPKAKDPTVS
# ETV5, sequence (P41161 whole entry): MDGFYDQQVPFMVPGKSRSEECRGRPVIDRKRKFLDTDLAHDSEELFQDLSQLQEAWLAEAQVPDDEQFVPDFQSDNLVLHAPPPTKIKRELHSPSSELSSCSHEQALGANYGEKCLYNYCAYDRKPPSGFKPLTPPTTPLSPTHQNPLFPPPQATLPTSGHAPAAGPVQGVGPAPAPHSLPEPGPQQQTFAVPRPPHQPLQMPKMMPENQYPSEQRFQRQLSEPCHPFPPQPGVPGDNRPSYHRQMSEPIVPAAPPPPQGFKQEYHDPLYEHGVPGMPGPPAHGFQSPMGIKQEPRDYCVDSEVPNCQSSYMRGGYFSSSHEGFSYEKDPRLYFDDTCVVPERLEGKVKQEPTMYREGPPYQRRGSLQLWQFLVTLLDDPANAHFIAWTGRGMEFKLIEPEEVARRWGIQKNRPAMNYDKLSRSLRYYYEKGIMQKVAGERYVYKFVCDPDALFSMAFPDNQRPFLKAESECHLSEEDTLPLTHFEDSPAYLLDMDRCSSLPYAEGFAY
# CRX, sequence (O43186 whole entry): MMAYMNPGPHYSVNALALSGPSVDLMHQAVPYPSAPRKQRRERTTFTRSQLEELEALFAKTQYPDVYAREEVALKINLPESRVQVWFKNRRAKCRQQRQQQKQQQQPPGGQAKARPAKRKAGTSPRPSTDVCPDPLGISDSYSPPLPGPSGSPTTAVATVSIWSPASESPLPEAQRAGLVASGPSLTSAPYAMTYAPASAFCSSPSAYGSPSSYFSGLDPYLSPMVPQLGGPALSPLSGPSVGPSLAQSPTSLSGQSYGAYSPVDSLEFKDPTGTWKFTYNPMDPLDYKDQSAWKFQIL
sequence,measurement,setting,value
AAGTTC,binding signal,FEV,"1.29 fold enrichment (6-mer frequency, TF over GST control)"
same,binding signal,ETV5,"1.47 fold enrichment (6-mer frequency, TF over GST control)"
same,binding signal,HSF1,"1.94 fold enrichment (6-mer frequency, TF over GST control)"
same,binding signal,SPIC,"1.54 fold enrichment (6-mer frequency, TF over GST control)"
same,binding signal,ELF4,"1.35 fold enrichment (6-mer frequency, TF over GST control)"
same,binding signal,ELK4,"1.41 fold enrichment (6-mer frequency, TF over GST control)"
same,binding signal,ETV2,"1.22 fold enrichment (6-mer frequency, TF over GST control)"
same,binding signal,ELF3,"1.47 fold enrichment (6-mer frequency, TF over GST control)"
same,binding signal,CRX,"1.22 fold enrichment (6-mer frequency, TF over GST control)"
same,binding signal,ETV1,"1.34 fold enrichment (6-mer frequency, TF over GST control)"
